# According to the supplement of paper PMC6518042:
# A number with no mark means an inactive call.
# Test system: Pectobacterium parmentieri SCC3193
# Experiment: DuctApe activity index (growth/respiration on compound as sole nutrient source, blank-subtracted) (activity index (0-3)); higher = stronger utilization of the compound, active = 3 or more
# Settings: nutrient role (plate category): carbon
# Procedure: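 Biolog Phenotype Microarray plates PM1, PM2A (carbon), PM3 (nitrogen) and PM4 (phosphorus/sulfur) inoculated with P. parmentieri SCC3193 in M9-C minimal salts medium with Biolog dye A, and read in the OmniLog for 46 h. Each well was tested in triplicate and the experiment was run twice. DuctApe computed a blank-subtracted activity index (AV, 0-3) from the mean curves; growth is positive at AV >= 3 and negative at AV <= 2.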
row,Structure (SMILES),DuctApe activity index
1,O=C[C@@H](O)[C@H](O[C@@H]1O[C@H](CO)[C@H](O)[C@H](O)[C@H]1O)[C@H](O)CO [3-O-b-D-Galactopyranosyl-D-Arabinose],1
2,OC[C@@H](O)[C@@H](O[C@@H]1O[C@H](CO)[C@H](O)[C@H](O)[C@H]1O)[C@H](O)[C@@H](O)CO [D-Lactitol],0
3,OC[C@H]1O[C@@H](O[C@H]2[C@H](O)[C@@H](O)[C@H](O[C@H]3[C@H](O)[C@H](O)[C@H](O[C@@H]4[C@H](O)[C@H](O)[C@H](O)O[C@@H]4CO)O[C@@H]3CO)O[C@@H]2CO)[C@@H](O)[C@@H](O)[C@@H]1O [Mannan],0
4,O=C[C@H](O)[C@@H](O)[C@H](O)[C@H](O)CO[C@@H]1O[C@H](CO)[C@@H](O)[C@H](O)[C@H]1O [Gentiobiose],3 (active)
5,NCCO [2-Aminoethanol],0
6,OC[C@H]1O[C@H](OC[C@H]2OC(O)[C@H](O)[C@@H](O)[C@@H]2O)[C@H](O)[C@@H](O)[C@H]1O (stereo partly drawn) [D-Melibiose],3 (active)
7,O=C(O)CO [Glycolic acid],0
8,O=C(O)C[C@@H](O)C(=O)O [D-Malic acid],0
9,CO[C@H]1O[C@H](CO)[C@@H](O)[C@H](O)[C@H]1O [a-Methyl-D-Glucoside],0
10,O=C(O)[C@H]1O[C@@H](O)[C@H](O)[C@@H](O)[C@H]1O [Pectin],3 (active)
11,O=C(O)[C@@H]1C[C@@H](O)CN1 [Hydroxy-L-Proline],0
